From PubChem
The list is not random: actives were taken first. Their share in the collection is about 1.1%.
SARS 3CLpro inh-1 = SARS-CoV 3CLpro protease inhibition | recombinant SARS-CoV 3CLpro, quenched FRET peptide cleavage | inhibition, % at 6 µM | hit rate 0.14% among 290,000 | AID 1706; in the data active means inhibition above about 12%
PrPC TRFRET = reduces human prion protein on the cell surface. cell surface PrPC, TR-FRET read-out. inhibition, % at 13.8 µM. hit rate 0.43% among 370,000. AID 720596; in the data active means inhibition above about 24%; further: 0% = median of the test wells and 100% = reference compound wells
BJeLR lethal = kills HRASV12-expressing BJeLR cells | BJeLR (HRASV12) viability, CellTiter-Glo ATP luminescence, 48 h | inhibition, % (concentration not given with the values) | hit rate 0.17% among 300,000; in the data active means inhibition above about 50%
VHR inh abs = DUSP3 (human) phosphatase inhibition; recombinant VHR phosphatase, pNPP absorbance; hit rate 0.52% among 290,000; inhibition, % at 13.3 µM; in the data active means inhibition above about 50%
SARS 3CLpro inh-2 = confirmation of SARS coronavirus 3C-like protease inhibitors; shares compounds with SARS 3CLpro inh-1; QFRET protease activity assay, 3CLpro; inhibition, % at 6 µM; hit rate 36% among 380; AID 1879; in the data active means inhibition above about 13%
PrPC confirm = cell surface PrPC inhibition, TR-FRET confirmation. shares compounds with PrPC TRFRET. cell surface PrPC level. inhibition, % at 13.8 µM. hit rate 65% among 1,500; in the data active means inhibition above about 25%
LD9 tox = LD9 cell cytotoxicity, PrPc inhibitor counter-screen; shares compounds with PrPC TRFRET; LD9 cells cytotoxicity, luminescence viability; inhibition, % at 13.8 µM; hit rate 29% among 1,500; in the data active means inhibition above about 9.5%
* marks the source's active call; other numbers are inactive results; nt = no result shown.

SMILES | SARS 3CLpro inh-1 | PrPC TRFRET | BJeLR lethal | VHR inh abs | others
C#CCN1C(=O)[C@]2(OCCC=C[C@H]2C)c2cc(OC)ccc21 | nt | -2.8 | nt | nt
Cc1[nH]c2ccc(C(=O)NCCN3CCCCCC3)cc2c1C | 2.5 | -5.1 | -2.2 | -13.4
CCc1ccc(N(C(=O)c2ccco2)C(C(=O)NC2CCCC2)c2cccnc2)cc1 (stereo unspecified) | 16.1* | -2.0 | 4.3 | 6.4 | SARS 3CLpro inh-2=8.6
COc1cc(NC(=O)COc2ccc(-n3ccnc3)cc2)cc(OC)c1 | 1.8 | 3.3 | 1.8 | 7.2
CCOC(=O)c1sc(N(Cc2ccccc2)C(=O)CCl)nc1C | 5.9 | 2.2 | 24.0 | -28.8
Cc1ccc(-c2ccc(/C=N/N3C(=O)C4C5C=CC(C6CC56)C4C3=O)o2)c([N+](=O)[O-])c1 (stereo unspecified) | 1.0 | -2.3 | -0.3 | 32.1
CC(C)CC(NC(=O)c1ccc(Cl)cc1)C(=O)OCC(=O)c1ccc2c(c1)NC(=O)CO2 (stereo unspecified) | 5.1 | 40.2* | 16.8 | -6.1 | PrPC confirm=53.0*;LD9 tox=84.5*
CCN(CC)C(=O)CC[C@H]1CC[C@]2(CCCN(C(=O)c3ccco3)C2)O1 | nt | -5.8 | nt | nt
COc1cc2sc3cc(NCc4ccc5c(c4)OCO5)ccc3c(=O)c2cc1OC | nt | 39.1* | nt | nt | PrPC confirm=67.0*;LD9 tox=3.0
CN1CCN(C(=O)OC2CC3CC2[C@H]2CCCCN2C3=O)CC1 (stereo partly specified) | nt | -2.8 | nt | nt
Cc1cccc(CN2CCN(C(=O)CCl)CC2)c1 | 16.0* | -4.1 | 5.3 | 18.1 | SARS 3CLpro inh-2=46.6*
O=C(CSc1nnc(-c2ccccn2)n1-c1ccc(Cl)cc1)Nc1ccc(S(=O)(=O)Nc2nccs2)cc1 | nt | 7.3 | nt | nt
C#CCNC(=O)c1cc(-c2ccccc2)sc1N | nt | -6.0 | nt | nt
Cc1ccc(S(=O)(=O)N2CCCCC2)cc1NC(=O)CSc1ncnc2ccccc12 | -2.2 | 62.7* | -3.7 | 8.1 | PrPC confirm=71.1*;LD9 tox=-14.6
COc1ccccc1OS(=O)(=O)c1ccc(NC(C)=O)cc1 | -1.2 | 0.6 | -1.2 | 1.1
COc1cccc2sc3cc(NCc4ccc5c(c4)OCO5)ccc3c(=O)c12 | nt | 94.5* | nt | nt | PrPC confirm=139.3*;LD9 tox=-3.3
CCc1nnc(NS(=O)(=O)c2ccc(NC(=O)/C=C/C(=O)O)cc2)s1 | 5.7 | 2.6 | -8.1 | 6.1
Cc1cc(=O)oc2cc(NC(=O)Cc3ccccc3[N+](=O)[O-])ccc12 | 17.2* | 6.8 | -4.7 | 4.1 | SARS 3CLpro inh-2=13.1*
COc1ccc(Nc2nnc(-c3ccc(O)cc3)c3ccccc23)cc1C(N)=O | -2.6 | 94.4* | -3.4 | 5.1 | PrPC confirm=99.1*;LD9 tox=3.2
COC(=O)Cc1c(C)c2ccc(OC(=O)c3ccco3)cc2oc1=O | 2.4 | -3.3 | -14.8 | -7.0
CCn1c(=N)n(CC(=O)c2ccc(Br)s2)c2ccccc21 | 5.8 | -0.2 | 4.6 | 7.7
CCC1N=C(SC)NC(C)=C1C(=O)c1ccccc1 (stereo unspecified) | 0.0 | -2.6 | nt | -14.0
CC(=O)Nc1ccc(NC(=O)C/C(C)=N/NC(=O)COc2cc(C)c(Br)cc2Br)cc1 | 15.9* | -12.3 | -5.8 | 20.4 | SARS 3CLpro inh-2=0.9
CN(C)S(=O)(=O)c1cccc(NC(=O)CSc2cccc3cccnc23)c1 | 17.2* | 4.4 | 2.2 | 1.4 | SARS 3CLpro inh-2=34.5*
CC1CC1C(=O)Nc1nc(-c2cccs2)c(-c2cccs2)s1 (stereo unspecified) | -0.9 | 25.4* | -4.7 | -19.2 | PrPC confirm=12.3;LD9 tox=-2.8
SMILES | SARS 3CLpro inh-1 | PrPC TRFRET | BJeLR lethal | VHR inh abs | others
COc1ccc2cc(C(=O)N(C)CC(=O)Nc3ccccc3Br)ccc2c1 | nt | 31.3* | nt | nt | PrPC confirm=43.7*;LD9 tox=-6.2
O=c1cc(-c2ccccc2Cl)oc2cc(O)cc(O)c12 | -4.5 | -1.1 | 10.1 | -3.6
COC(=O)C[C@H]1c2cc(C(F)(F)F)ccc2S(=O)(=O)N1c1ccc(N(C)C)cc1 | nt | 2.7 | -4.0 | nt
CCc1ccccc1NC(=O)C1CCCN(S(=O)(=O)c2ccc3c(c2)CC(C)N3C(C)=O)C1 (stereo unspecified) | 3.0 | 30.7* | 10.0 | -2.3 | PrPC confirm=15.9;LD9 tox=-2.8
CC(NC(=O)CCCc1ccccc1)c1ccncc1 (stereo unspecified) | -2.7 | 0.1 | -1.6 | 39.1
COc1ccc(N(CC(=O)N2CCc3ccccc32)S(=O)(=O)c2c(C)nn(C)c2C)cc1 | -2.2 | -1.9 | 0.1 | 23.2
O=C1C2C3C=CC(C3)C2C(=O)N1/N=C/c1ccc(-c2ccccc2[N+](=O)[O-])o1 (stereo unspecified) | 12.3* | -5.8 | 17.9 | 4.6 | SARS 3CLpro inh-2=-4.7
O=C1C=CC2C3C(=O)N(c4ccccc4)C(=O)C3C1N2Cc1ccccc1 (stereo unspecified) | nt | 49.5* | nt | nt | PrPC confirm=3.5;LD9 tox=98.9*
CC(=O)c1cccc(N2C(=O)CC(N3CCN(S(=O)(=O)c4ccc(Cl)cc4)CC3)C2=O)c1 (stereo unspecified) | nt | -5.0 | nt | nt
CCNC(=O)Nc1ccc2c(c1)C(=O)N(C)[C@H]1CC[C@H](CC(=O)N[C@H](C)c3ccccc3)O[C@@H]1CO2 | nt | -5.0 | nt | nt
CCc1nnc(NS(=O)(=O)c2ccc(NC(=O)/C=C/c3ccccc3Cl)cc2)s1 | 13.1* | -5.1 | -0.7 | 30.2 | SARS 3CLpro inh-2=10.0
CCOC(=O)C1=C[C@@H](C)N(S(=O)(=O)c2ccc(C)cc2)[C@H]1c1ccccc1 | nt | 7.2 | nt | nt
CCCCCCCCN1C(=O)[C@H](CC(=O)N2CCSCC2)C[C@@]2(C(=O)OC)CCCCC=C12 | nt | 9.9 | nt | nt
COC(=O)C1=C(C)N(Cc2cccc(C(F)(F)F)c2)C(=NCc2ccccc2C(F)(F)F)NC1c1ccc(Cl)cc1 (stereo unspecified) | nt | -5.2 | nt | nt
CCC(=O)N1CCN(c2ccc(-n3c(=O)ccc4cnc5ccc(-c6cnc7ccccc7c6)cc5c43)cc2C(F)(F)F)CC1 | nt | 37.1* | nt | nt | PrPC confirm=39.0*;LD9 tox=32.6*
Cn1c(=O)c2cc(NC(=O)CCc3ccc4c(c3)OCO4)ccc2n1Cc1ccc(F)cc1 | nt | 31.4* | nt | nt | PrPC confirm=18.6;LD9 tox=5.7
CO[C@@H]1CN(C)C(=O)c2ccc(NS(=O)(=O)c3c(C)noc3C)cc2OC[C@@H](C)NC[C@@H]1C | nt | 3.8 | nt | nt
O=C(c1ccco1)N1CCN(C(=O)c2cc(=O)[nH]c3ccccc23)CC1 | nt | -5.7 | nt | nt
COc1ccccc1OCCNC(=O)c1cc(=O)[nH]c2ccccc12 | 62.1* | -2.7 | 0.3 | -8.7 | SARS 3CLpro inh-2=65.2*
Cc1cc(C(=O)NC2CCCc3c2cnn3-c2ccc(C(C)(C)C)cc2)n[nH]1 (stereo unspecified) | 13.2* | 1.8 | -4.8 | 1.9 | SARS 3CLpro inh-2=1.6
O=C(Nc1ccc2nc3n(c(=O)c2c1)CCCCC3)c1c(F)ccc([N+](=O)[O-])c1F | 6.2 | 26.1* | 75.4* | -1.9 | PrPC confirm=28.2*;LD9 tox=95.8*
CCN(CC)C(=O)Cn1cc(/C=C2\C(=O)NC(=O)N(c3ccccc3F)C2=O)c2ccccc21 | 16.8* | 5.0 | -1.0 | 15.5 | SARS 3CLpro inh-2=22.7*
Nc1c(C(O)(C(F)(F)F)C(F)(F)F)cc(C(O)(C(F)(F)F)C(F)(F)F)c2ccccc12 | 14.4* | nt | 9.5 | 7.5 | SARS 3CLpro inh-2=11.5
Cc1ccc(C)c(CC(=O)N2CCCCC2c2cc(C(=O)Nc3cccc(C#N)c3)no2)c1 (stereo unspecified) | nt | 12.0 | nt | nt
